# According to the supplement of paper PMC10849652:
# Of roughly 7,900 targets only a part is listed; those with a hit were picked by preference. About 0.6% of all pairs of compound and target were hits. Values without a mark were called inactive.
# Key:
# Assay in all cases: log2 fold change, soluble protein after heating vs DMSO (PISA); higher = thermal stabilisation; K562 cells, 10 uM, 30 min; active = over 0.2 and 3.5 SD of the protein, either way, in both replicates (recomputed)
# [1] = compound: NC(=O)Nc1cc(-c2cccc(F)c2)sc1C(=O)N[C@H]1CCCNC1
# How it was run: (§1)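 Quantification of soluble protein used TMTpro 16plex LC-MS/MS, with channel sums equalised. Samples were the supernatant after 21,000xg for 90 min of pooled aliquots from K562 cells (2×10^6 cells/mL) treated with 10 μM compound for 30 min, heated for 3 min over 48°C-58°C, and extracted in PBS with 0.5% NP-40 at 4°C. Values, from duplicates, describe thermal stability against control samples on a log2 fold-change scale.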
# [2] = compound: NC(=O)c1cnc(N[C@@H]2CCCC[C@@H]2N)nc1Nc1cccc(-n2nccn2)c1
# How it was run: as §1
# [3] = compound: NC1(c2ccc(-c3nc4ccn5c(=O)[nH]nc5c4cc3-c3ccccc3)cc2)CCC1
# How it was run: as §1
# [4] = compound: NCC(=O)Nc1ccc(-n2nc(C(F)(F)F)cc2-c2ccc3c(ccc4ccccc43)c2)cc1
# How it was run: as §1
# entinostat = compound: Nc1ccccc1NC(=O)c1ccc(CNC(=O)OCc2cccnc2)cc1 [entinostat]
# How it was run: as §1
# vorinostat = compound: O=C(CCCCCCC(=O)Nc1ccccc1)NO [vorinostat]
# How it was run: as §1
# citarinostat = compound: O=C(CCCCCCNC(=O)c1cnc(N(c2ccccc2)c2ccccc2Cl)nc1)NO [citarinostat]
# How it was run: as §1
# silmitasertib = compound: O=C(O)c1ccc2c(c1)nc(Nc1cccc(Cl)c1)c1ccncc12 [silmitasertib]
# How it was run: as §1
# [5] = compound: O=C1NC(=O)C(c2cnc3ccccn23)=C1c1cn2c3c(cc(F)cc13)CN(C(=O)N1CCCCC1)CC2
# How it was run: as §1
# [6] = compound: c1cc(OCCN2CCCCC2)cc(-c2n[nH]c3ccc(-c4nnc[nH]4)cc23)c1
# How it was run: as §1
# entospletinib = compound: c1cn2cc(-c3ccc4cn[nH]c4c3)nc(Nc3ccc(N4CCOCC4)cc3)c2n1 [entospletinib]
# How it was run: as §1
# Chain of UniProt Q9NV70 (Q9NV70 whole entry, looked up): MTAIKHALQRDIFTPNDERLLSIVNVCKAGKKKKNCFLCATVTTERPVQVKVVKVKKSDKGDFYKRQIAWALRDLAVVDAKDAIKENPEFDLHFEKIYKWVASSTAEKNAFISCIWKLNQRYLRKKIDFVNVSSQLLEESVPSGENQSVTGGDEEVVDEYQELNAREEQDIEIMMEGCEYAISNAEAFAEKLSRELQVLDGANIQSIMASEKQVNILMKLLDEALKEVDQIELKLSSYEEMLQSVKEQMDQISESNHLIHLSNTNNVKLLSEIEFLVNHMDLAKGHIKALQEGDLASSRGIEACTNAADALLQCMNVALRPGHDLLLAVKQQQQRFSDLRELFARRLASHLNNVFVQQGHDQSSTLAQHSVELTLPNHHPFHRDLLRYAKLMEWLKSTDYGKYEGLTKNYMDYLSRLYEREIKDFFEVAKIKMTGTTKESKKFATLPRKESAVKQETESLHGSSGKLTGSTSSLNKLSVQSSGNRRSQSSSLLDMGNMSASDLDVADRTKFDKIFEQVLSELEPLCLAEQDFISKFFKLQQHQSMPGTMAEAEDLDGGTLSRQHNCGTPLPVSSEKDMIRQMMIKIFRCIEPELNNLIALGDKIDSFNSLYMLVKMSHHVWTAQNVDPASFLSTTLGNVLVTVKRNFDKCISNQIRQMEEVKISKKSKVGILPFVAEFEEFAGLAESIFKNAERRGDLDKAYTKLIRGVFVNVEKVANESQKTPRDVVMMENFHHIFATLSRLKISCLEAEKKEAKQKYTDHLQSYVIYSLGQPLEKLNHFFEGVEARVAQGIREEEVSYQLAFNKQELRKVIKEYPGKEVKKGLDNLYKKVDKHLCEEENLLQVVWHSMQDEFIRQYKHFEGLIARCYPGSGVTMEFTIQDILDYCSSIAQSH
# Chain of UniProt P09668 (P09668 whole entry, looked up): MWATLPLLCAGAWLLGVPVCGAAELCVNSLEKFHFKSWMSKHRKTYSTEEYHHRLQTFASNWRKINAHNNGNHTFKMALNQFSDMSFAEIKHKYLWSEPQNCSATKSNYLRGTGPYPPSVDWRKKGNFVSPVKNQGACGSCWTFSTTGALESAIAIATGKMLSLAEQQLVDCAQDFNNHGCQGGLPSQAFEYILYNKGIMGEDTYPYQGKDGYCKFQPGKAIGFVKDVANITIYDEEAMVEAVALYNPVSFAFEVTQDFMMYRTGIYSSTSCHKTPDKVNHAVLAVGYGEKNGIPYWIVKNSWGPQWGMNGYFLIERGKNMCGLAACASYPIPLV
# Chain of UniProt Q9NYP7 (Q9NYP7 whole entry, looked up): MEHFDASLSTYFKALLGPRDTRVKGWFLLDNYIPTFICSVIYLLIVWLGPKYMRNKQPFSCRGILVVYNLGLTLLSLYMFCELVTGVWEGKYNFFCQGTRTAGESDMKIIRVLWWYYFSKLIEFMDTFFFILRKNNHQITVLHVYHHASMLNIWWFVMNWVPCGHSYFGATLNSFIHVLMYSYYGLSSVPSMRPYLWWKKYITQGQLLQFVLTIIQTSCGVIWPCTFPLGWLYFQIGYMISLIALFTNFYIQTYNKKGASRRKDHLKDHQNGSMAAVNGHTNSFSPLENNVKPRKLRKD
# Chain of UniProt O75822 (O75822 whole entry, looked up): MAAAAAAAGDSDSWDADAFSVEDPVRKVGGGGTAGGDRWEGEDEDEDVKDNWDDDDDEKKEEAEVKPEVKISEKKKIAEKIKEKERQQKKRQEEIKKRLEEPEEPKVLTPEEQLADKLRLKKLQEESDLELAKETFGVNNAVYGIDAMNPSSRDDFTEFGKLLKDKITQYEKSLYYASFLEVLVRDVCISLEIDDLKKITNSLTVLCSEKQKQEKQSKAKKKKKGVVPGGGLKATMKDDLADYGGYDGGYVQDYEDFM
# Chain of UniProt Q9UBQ6 (Q9UBQ6 whole entry, looked up): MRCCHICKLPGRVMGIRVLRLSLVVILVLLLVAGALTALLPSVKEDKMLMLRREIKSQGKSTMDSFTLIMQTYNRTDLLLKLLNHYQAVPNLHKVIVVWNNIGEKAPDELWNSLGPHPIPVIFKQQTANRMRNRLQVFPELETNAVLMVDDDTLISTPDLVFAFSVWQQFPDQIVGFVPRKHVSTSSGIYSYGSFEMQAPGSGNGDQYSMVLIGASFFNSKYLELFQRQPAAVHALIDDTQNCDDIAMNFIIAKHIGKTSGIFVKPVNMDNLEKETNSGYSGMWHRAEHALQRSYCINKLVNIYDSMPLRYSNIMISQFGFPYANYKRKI
# Chain of UniProt Q96G46 (Q96G46 whole entry, looked up): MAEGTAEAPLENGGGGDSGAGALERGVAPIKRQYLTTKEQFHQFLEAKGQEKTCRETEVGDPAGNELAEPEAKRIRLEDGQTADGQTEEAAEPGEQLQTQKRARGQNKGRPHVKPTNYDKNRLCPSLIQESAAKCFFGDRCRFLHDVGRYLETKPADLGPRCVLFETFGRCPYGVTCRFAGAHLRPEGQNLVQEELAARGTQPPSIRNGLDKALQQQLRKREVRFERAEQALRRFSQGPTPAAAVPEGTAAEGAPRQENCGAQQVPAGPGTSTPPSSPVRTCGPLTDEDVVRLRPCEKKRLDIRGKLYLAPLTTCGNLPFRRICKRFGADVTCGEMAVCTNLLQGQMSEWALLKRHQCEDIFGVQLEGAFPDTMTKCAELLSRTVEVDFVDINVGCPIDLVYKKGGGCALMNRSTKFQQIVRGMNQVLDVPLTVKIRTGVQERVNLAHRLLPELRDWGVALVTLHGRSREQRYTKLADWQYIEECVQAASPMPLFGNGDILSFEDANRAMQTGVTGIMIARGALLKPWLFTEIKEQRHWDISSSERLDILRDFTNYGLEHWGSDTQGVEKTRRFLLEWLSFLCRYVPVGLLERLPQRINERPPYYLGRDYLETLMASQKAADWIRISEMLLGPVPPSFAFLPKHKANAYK
# Chain of UniProt Q96DF8 (Q96DF8 whole entry, looked up): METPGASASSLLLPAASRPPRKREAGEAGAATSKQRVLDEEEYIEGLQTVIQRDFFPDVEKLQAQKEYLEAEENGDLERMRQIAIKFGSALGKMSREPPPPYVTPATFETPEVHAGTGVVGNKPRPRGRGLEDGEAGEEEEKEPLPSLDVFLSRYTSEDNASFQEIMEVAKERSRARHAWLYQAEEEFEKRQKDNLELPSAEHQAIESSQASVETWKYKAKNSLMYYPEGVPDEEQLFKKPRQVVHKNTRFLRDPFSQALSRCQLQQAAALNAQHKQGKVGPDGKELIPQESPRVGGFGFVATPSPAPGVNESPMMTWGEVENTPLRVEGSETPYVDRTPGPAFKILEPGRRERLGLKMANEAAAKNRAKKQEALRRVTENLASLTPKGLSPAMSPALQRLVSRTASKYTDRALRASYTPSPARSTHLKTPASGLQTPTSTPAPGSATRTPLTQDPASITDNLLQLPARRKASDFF
# Chain of UniProt Q14203 (Q14203 whole entry, looked up): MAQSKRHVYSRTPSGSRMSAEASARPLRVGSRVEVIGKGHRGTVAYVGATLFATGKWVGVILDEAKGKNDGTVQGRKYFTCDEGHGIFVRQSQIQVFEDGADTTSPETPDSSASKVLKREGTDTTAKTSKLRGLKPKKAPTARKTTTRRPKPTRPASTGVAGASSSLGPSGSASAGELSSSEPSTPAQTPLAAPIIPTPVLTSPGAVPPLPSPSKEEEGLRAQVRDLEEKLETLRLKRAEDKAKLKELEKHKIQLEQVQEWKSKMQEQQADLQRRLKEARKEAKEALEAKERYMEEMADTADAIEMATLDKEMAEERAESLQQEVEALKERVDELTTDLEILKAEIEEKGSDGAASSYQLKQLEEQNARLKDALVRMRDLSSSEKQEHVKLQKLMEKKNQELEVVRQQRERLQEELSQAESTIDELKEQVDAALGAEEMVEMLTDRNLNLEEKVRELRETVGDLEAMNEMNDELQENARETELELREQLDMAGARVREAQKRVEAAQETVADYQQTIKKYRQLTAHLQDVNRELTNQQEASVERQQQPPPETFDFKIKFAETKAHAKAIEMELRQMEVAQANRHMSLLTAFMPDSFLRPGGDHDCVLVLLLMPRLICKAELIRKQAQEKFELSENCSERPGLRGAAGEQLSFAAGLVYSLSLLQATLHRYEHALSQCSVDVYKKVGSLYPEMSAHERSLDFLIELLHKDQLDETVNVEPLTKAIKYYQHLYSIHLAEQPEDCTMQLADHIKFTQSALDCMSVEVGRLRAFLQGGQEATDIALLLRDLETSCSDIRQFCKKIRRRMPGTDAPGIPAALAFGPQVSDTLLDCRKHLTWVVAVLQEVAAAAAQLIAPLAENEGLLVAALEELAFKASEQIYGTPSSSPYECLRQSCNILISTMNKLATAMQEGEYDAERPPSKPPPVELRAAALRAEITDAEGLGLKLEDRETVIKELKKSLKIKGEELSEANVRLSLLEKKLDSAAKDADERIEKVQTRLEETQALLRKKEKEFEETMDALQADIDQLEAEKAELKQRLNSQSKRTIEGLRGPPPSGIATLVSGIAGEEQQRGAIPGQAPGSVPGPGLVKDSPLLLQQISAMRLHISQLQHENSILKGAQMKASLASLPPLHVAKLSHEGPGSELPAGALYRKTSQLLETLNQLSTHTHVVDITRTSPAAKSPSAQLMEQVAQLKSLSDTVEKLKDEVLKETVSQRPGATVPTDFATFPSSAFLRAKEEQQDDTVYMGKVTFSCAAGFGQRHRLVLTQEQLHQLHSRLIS
# Chain of UniProt P41091 (P41091 whole entry, looked up): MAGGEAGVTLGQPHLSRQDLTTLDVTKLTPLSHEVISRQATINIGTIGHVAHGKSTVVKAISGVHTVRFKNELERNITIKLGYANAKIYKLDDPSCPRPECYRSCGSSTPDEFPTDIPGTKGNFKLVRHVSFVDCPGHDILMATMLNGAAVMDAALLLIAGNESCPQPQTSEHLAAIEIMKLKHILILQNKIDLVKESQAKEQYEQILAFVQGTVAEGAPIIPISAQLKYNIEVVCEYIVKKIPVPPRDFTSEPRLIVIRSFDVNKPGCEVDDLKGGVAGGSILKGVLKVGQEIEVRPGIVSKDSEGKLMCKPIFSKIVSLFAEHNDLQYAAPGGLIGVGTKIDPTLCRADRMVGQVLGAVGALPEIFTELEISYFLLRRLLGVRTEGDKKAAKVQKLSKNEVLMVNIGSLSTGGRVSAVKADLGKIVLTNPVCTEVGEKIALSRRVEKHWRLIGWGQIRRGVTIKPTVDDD
Target,log2 fold change [1],log2 fold change [2],log2 fold change [3],log2 fold change [4],log2 fold change (entinostat),log2 fold change (vorinostat),log2 fold change (citarinostat),log2 fold change (silmitasertib),log2 fold change [5],log2 fold change [6],log2 fold change (entospletinib)
EXOC5 (UniProt O00471),0.01,-0.101,-0.222,-0.063,0.069,0.086,0.027,0.042,-0.02,-0.153,0.002
EXOC4 (UniProt Q96A65),0.081,-0.216,-0.205,-0.051,0.078,0.174,0.16,0.091,0.044,-0.094,-0.067
EXTL2 (UniProt Q9UBQ6),-0.051,-0.033,-0.018,0.039,-0.01,0.019,-0.044,-0.011,0.003,-0.223,0.03
DCUN1D1 (UniProt Q96GG9),-0.024,-0.048,-0.102,-0.01,0.016,0.002,0.054,0.002,-0.098,-0.02,-0.023
EXOC1 (UniProt Q9NV70),0.043,-0.162,-0.228,-0.065,0.062,0.082,0.014,0.127,0.069,-0.165,-0.035
DCTN1 isoform 4 (UniProt Q14203),0.002,-0.052,-0.033,0.019,0.049,0.029,0.007,0.046,0.081,-0.089,0.061
CTSH (UniProt P09668),0.012,0.029,0.032,0.04,-0.002,-0.01,-0.02,0.005,0.022,0.197,-0.021
DIAPH1 (UniProt O60610),-0.156,-0.085,-0.067,-0.064,0.024,0.066,0.056,0.115,0.178,-0.046,0.1
CUX1 isoform 2 (UniProt Q13948),-0.027,-0.031,-0.033,-0.026,0.343 (active),0.076,0.137,-0.016,-0.047,-0.03,-0.019
DPH5 isoform 5 (UniProt Q9H2P9),-0.036,-0.005,0.209,-0.003,-0.018,-0.009,0.017,-0.008,0.109,0.038,-0.045
FAM177A1 isoform 2 (UniProt Q8N128),0.047,-0.053,-0.023,-0.038,0.007,0.072,0.047,0.029,-0.089,0.002,0.05
EIF3J (UniProt O75822),0.035,-0.033,-0.072,0.007,0.012,0.143,0.001,0.042,-0.017,0.022,-0.005
CTSB (UniProt P07858),-0.013,-0.043,-0.283 (active),0.005,-0.047,0.016,-0.015,0.002,-0.067,-0.07,0.008
DAG1 (UniProt Q14118),-0.035,0.123,0.081,-0.054,-0.013,0.023,-0.015,-0.005,-0.015,-0.001,0.003
"FADS1, A0A0A0MR51",-0.041,-0.036,-0.074,0.036,-0.002,-0.105,-0.029,0.014,-0.15,-0.029,0.055
DNAJB12 (UniProt Q9NXW2),-0.03,-0.018,-0.048,-0.029,0.001,0.027,0.027,0.079,-0.038,0.002,0.01
DHFR (UniProt P00374),0.095,0.209,0.849 (active),-0.139,-0.02,0.082,0.042,0.57 (active),0.072,-0.048,0.013
DCAF13 (UniProt Q9NV06),-0.004,0.049,0.196,0.077,-0.058,0.004,-0.044,0.108,0.054,-0.077,0.061
ELOVL5 isoform 2 (UniProt Q9NYP7),-0.07,0.001,-0.194,-0.065,0.056,0.062,0,0.098,0.035,-0.158,0.063
EPHX2 (UniProt P34913),-0.148,-0.05,-0.016,-0.015,0.045,0.113,0.025,0.003,-0.025,-0.037,0.05
ESS2 (UniProt Q96DF8),0.036,0.048,-0.078,0.069,-0.027,-0.012,0.014,0.04,0.033,-0.017,0.118
EXOC6 (UniProt Q8TAG9),-0.052,-0.091,-0.258,-0.078,0.045,0.324 (active),0.023,0.049,0.03,0.007,0.014
EIF2S3 (UniProt P41091),0.034,0.006,0.163,0.025,-0.001,0,-0.044,-0.001,0.066,-0.154,-0.051
DBN1 isoform 3 (UniProt Q16643),0.098,0.027,-0.039,-0.003,-0.036,0.128,-0.032,0.066,-0.03,-0.053,-0.038
DUS3L (UniProt Q96G46),0.113,-0.012,0.194,0.003,0.003,0.093,0.058,0.112,-0.176,-0.029,-0.086
DYNC1LI2 (UniProt O43237),0.093,-0.021,0.206,-0.075,-0.026,0.075,-0.101,0.214,0.158,-0.108,-0.005
FAAP100 (UniProt Q0VG06),0.009,0.039,-0.076,-0.031,-0.05,0.048,-0.012,-0.051,0.197,-0.053,0.003
CWC27 (UniProt Q6UX04),-0.062,0.016,-0.142,-0.103,0.113,0.062,0.089,0.062,-0.092,0.026,-0.019
